G9a block = G9a (human) methyltransferase inhibition | Q96KQ7 | G9a H3K9 monomethylation, AlphaScreen, 2 h | Potency, µM (doses to about 102 µM), without a hit: top-dose activity, negative = inhibition, most hits filed as inhibitors | hit rate 8.8% among 350,000; further: on the % scale 0 is the no-effect control and ±100 the full control effect; nearly all actives have a fitted effect of over 75% in size
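Methyltransferase reactions run at room temperature for 2 h (20 nM enzyme, 500 nM biotin-H3K9 peptide, 20 uM SAM) after a 15 min compound preincubation; product detected by AlphaScreen beads and anti-H3K9me1 antibody.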
BAZ2B inh = BAZ2B (human) inhibition; Q9UIF8; Potency, µM (titrated, usually from 114 µM), for the others: at the highest dose activity change, negative = inhibition, usual class: inhibitors; AID 504333; hit rate 4.4% among 360,000; AlphaScreen BAZ2B-H3K14Ac peptide displacement; further: on the % scale 0 is the no-effect control and ±100 the full control effect; nearly all actives have a fitted effect of over 60% in size
Target sequence (Q9UIF8 whole entry, looked up): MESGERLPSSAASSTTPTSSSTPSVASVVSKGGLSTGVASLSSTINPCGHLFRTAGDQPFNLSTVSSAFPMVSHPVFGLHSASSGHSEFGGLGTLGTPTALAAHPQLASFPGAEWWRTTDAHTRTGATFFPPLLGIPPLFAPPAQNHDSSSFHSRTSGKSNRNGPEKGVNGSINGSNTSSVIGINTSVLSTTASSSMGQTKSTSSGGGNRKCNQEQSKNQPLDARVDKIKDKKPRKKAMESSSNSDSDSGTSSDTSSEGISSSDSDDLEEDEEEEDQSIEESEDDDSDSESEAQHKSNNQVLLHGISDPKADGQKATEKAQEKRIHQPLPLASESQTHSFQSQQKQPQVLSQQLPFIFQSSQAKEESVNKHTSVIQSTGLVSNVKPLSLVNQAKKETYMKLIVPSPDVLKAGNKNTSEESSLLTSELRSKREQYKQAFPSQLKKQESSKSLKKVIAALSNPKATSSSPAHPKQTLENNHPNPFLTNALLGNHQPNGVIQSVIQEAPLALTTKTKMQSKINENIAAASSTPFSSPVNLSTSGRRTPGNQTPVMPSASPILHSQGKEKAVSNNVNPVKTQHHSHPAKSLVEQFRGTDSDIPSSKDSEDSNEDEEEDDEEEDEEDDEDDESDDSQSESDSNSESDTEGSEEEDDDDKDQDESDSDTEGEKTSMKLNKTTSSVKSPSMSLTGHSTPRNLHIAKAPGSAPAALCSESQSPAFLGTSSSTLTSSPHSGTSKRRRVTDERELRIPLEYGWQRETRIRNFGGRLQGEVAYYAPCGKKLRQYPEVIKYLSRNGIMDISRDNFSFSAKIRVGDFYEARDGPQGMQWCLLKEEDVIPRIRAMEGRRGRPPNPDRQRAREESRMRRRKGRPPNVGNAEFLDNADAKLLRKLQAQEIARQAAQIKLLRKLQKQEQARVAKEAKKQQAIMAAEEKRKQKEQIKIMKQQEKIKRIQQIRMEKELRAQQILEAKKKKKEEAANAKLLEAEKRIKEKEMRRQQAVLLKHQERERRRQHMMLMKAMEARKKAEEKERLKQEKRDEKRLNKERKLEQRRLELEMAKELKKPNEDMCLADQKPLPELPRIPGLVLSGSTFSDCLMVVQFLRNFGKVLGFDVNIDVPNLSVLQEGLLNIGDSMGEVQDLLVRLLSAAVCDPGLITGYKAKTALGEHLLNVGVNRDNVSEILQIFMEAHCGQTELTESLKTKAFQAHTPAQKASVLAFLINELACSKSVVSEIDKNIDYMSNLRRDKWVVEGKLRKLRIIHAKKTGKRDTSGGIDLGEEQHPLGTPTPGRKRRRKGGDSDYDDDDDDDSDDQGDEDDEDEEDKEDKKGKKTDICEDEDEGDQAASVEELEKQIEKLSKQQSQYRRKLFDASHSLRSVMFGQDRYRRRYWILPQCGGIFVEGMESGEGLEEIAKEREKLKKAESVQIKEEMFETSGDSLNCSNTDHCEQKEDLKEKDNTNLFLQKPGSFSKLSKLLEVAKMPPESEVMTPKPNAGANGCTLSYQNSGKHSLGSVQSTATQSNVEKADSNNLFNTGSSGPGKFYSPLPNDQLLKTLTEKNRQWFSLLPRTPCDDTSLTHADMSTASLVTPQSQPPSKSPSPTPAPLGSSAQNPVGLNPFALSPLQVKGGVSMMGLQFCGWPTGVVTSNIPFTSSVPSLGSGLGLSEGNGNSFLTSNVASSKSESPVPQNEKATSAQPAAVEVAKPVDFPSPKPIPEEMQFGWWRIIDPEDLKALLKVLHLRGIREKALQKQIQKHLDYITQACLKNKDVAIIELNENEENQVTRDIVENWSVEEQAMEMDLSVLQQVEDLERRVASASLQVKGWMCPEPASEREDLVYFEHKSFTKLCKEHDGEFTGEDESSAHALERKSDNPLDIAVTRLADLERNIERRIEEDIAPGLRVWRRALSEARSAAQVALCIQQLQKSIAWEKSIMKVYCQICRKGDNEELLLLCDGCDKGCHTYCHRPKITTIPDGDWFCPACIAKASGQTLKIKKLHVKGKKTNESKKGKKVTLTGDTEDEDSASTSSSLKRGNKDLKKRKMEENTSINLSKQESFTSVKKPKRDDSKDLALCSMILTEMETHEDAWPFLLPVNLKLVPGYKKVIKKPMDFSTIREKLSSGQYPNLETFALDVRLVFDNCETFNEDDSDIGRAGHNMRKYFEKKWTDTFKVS
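AlphaScreen displacement: compounds (up to 110uM) incubated 30 min at room temperature with a preformed 50 nM BAZ2B/50 nM biotinylated H3K14Ac peptide complex in PBS pH 7.4 with Tween-20. Donor and acceptor beads at 10 ug/mL final added, 20 min light-protected before reading.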
JMJD2A Tudor inh = JMJD2A Tudor domain (human) inhibition | AlphaScreen JMJD2A-Tudor / H3K4me3 peptide binding | hit rate 4.4% among 390,000 | Potency, µM (series often up to 114 µM), without a hit: at the top dose activity change, negative = inhibition, usual class: inhibitors; further: on the % scale 0 is the no-effect control and ±100 the full control effect; nearly all actives have a fitted effect of over 50% in size
HP1b binding inh = HP1-beta chromodomain-methylated histone interaction inhibition; P83916; AlphaScreen HP1-beta / biotin-H3K9me3 peptide binding; Potency, µM (doses to about 114 µM), inactives show at the top dose activity change, negative = inhibition, most hits filed as inhibitors; hit rate 0.56% among 390,000; AID 540317; further: nearly all actives have a fitted effect of over 70% in size
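Compound inhibition of the preformed complex between 50 nM HP1-beta and 50 nM biotinylated H3K9me3 peptide was read by AlphaScreen. Buffer was PBS pH 7.4 with 0.01% Tween-20. Incubations ran 30 min at room temperature, with 10 ug/mL donor/acceptor beads.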
GLS inh = glutaminase GLS (human) inhibition. Potency, µM (series often up to 45.5 µM), without a hit: top-dose activity change, negative = inhibition, most hits filed as inhibitors. O94925. GLS enzymatic activity, qHTS titration. hit rate 0.21% among 410,000; further: on the % scale 0 is the no-effect control and ±100 the full control effect
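hKGA; 45 mM KH2PO4 pH 8.2 + 0.02% Tween-20; cpd via pin tool; 1 mM Gln soln; GluOx/HRP/Amplex Red; RT 30 min; fluor. t0 & final.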
L3MBTL1 block = L3MBTL1 (human) inhibition; Q9Y468; AlphaScreen L3MBTL1–H3K9me1 peptide binding; Potency, µM (highest dose often 57.1 µM), without a hit: at the highest dose activity, negative = inhibition, most hits filed as inhibitors; hit rate 0.66% among 230,000; AID 485360; further: on the % scale 0 is the no-effect control and ±100 the full control effect; nearly all actives have a fitted effect of over 60% in size
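AlphaScreen assay: L3MBTL1 (50 nM final) was preincubated 30 min at room temperature with biotinylated H3(1-15)K9me1 peptide (75 nM final), then 30 min with library compounds; streptavidin donor and nickel chelate acceptor beads (10 ug/mL final) added, 30 min dark.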
The depositor's hits bear a star; ? = inconclusive; . = no result shown; ! = not active in a repeat; [ ] = another dose, or the depositor's remark. A selection: hits, their analogues and other compounds. The true share with any hit is near 10%. The call rests on the fitted dose curve; in most records, active means well fitted curve in the direction sought with a large enough effect; inconclusive means small, poorly fitted or top-dose-only effect, or another doubt; inactive means no such curve, though single readings can be large; an effect the other way counts as inactive or inconclusive. Potency means the concentration at half of the fitted maximal effect.

SMILES	G9a block	BAZ2B inh	JMJD2A Tudor inh	HP1b binding inh	GLS inh	L3MBTL1 block
CC1(C)CC(N2CCCC2)=CC(=[N+]2CCCC2)C1	?	79.4µM*	-15.1%	-1.2%	8.0%	?
COc1ccc(-n2c(=S)[nH]c3cc(C(=O)NCc4ccccc4)ccc3c2=O)c(OC)c1	22.4µM*	0.0%	-9.5%	27.6%	-4.7%	.
COc1ccc(-c2sc(Nc3ccccc3)n[n+]2-c2ccc(F)cc2)cc1Br	?	-11.6%	?	7.4%	1.2%	-2.5%
CN(Cc1cnccn1)C(=O)CC1C(=O)NCCN1Cc1cccc(Oc2ccccc2)c1 (stereo unspecified)	50.1µM*	?	-21.4%	19.1%	0.0%	0.7%
COc1cc(C2C3C(=O)N(Cc4ccccc4)C(=O)C3ON2c2ccccc2)cc(OC)c1O (stereo unspecified)	50.1µM*	?	-32.1%	-9.7%	4.9%	-9.4%
O=C(COc1ccccc1)NNC1=NS(=O)(=O)c2ccccc21	44.7µM*	.	-10.7%	37.1%	5.3%	7.2%
COc1ccccc1-n1c(C)cc(/C=C2\C(=N)N3N=C(CC(=O)N4CCOCC4)SC3=NC2=O)c1C	-14.5%	50.1µM*	10.1%	50.7%	78.3%	.
CC(C)CSc1nnc2c(n1)[nH]c1ccccc12	13.1%	6.7%	-26.2%	26.0%	1.7%	.
CCOC(=O)[C@H](CCc1ccccc1)N[C@@H](C)C(=O)N1CCC[C@@H]1C(=O)O	20µM*	?	20µM*	-4.2%	-3.6%	6.5%
N#C/C(=C/c1ccc(O)c(O)c1)C(=O)NCc1ccc(Cl)cc1	11.2µM*	35.5µM*	12.6µM*	28.2µM*	55.6%	.
S=c1[nH]c2ccccc2n1Cc1ccccc1	.	-9.8%	?	?	-17.6%	-1.1%
COC(=O)c1ccc(-c2ccc(/C=N/N3C(=O)C4C5C=CC(C6CC56)C4C3=O)o2)cc1 (stereo unspecified)	7.94µM*	56.2µM*	?	-0.8%	9.9%	-13.2%
O=C(NC1CCCCC1)C(c1ccncc1)N(Cc1ccc(F)cc1)C(=O)c1ccccn1 (stereo unspecified)	?	6.2%	-11.3%	37.9%	7.0%	-6.8%
CCOc1ccc(N2CC(O)Cn3c2nc2c3c(=O)n(CCCc3ccccc3)c(=O)n2C)cc1 (stereo unspecified)	2.51µM*	-6.1%	-22.2%	13.4%	0.5%	.
Cc1ccc(NC(=S)NCc2ccc3c(c2)cc(C)n3C)c(C)c1	-28.5%	?	22.4µM*	?	28.2%	-3.3%
N#Cc1ccccc1Cn1c(=O)n(CCCCC(=O)NCc2ccc3c(c2)OCO3)c(=O)c2ccccc21	-21.1%[59 µM]	4.7%	-6.1%	20.0%	-10.4%	.
c1csc(CNc2nc3ccccc3n2CCN2CCOCC2)c1	?	10.9%	-3.6%	25.3%	5.1%	.
CNC(=O)c1c(O)c2cccc3c2n(c1=O)CCC3	.	6.1%	?	34.0%	2.1%	5.7%
O=C(NCC1CCN(Cc2cccc(F)c2)CC1)c1cc2ccc3cccnc3c2[nH]1	-39.6%[59 µM]	5.3%[57.1 µM]	-4.5%	13.8%	-0.1%	.
CCCN1CCN(CCNC(=O)Nc2cc(C)ccc2OC)CC1	-3.0%[59 µM]	-9.6%	-12.3%	28.2%	10.4%	.
COc1ccc([C@@H]2CNC(=O)C2)cc1OC1CCCC1	25.7%[21.5 µM]	.	.	.	9.3%[20 µM]	.
Cc1ccc2c(c1)C(=O)N(CCCCO)C2=O	11.4%[59 µM]	4.1%	-4.8%	18.8%	4.8%	18.4%
Cc1ccc2oc(C(=O)N(Cc3cccc(F)c3)C3CCS(=O)(=O)C3)c(C)c2c1 (stereo unspecified)	-2.7%[59 µM]	-19.3%	-31.2%	12.7%	-5.8%	.
CN1CCN(c2nc3ccccc3nc2C(C#N)C(=O)OC2CCCCC2)CC1 (stereo unspecified)	?	56.2µM*	-34.1%	-6.5%	-4.4%	-12.1%
CSCCC(NS(=O)(=O)c1ccc2c(c1)oc(=O)n2C)C(=O)N1CCN(c2cc(Cl)ccc2C)CC1 (stereo unspecified)	-27.5%[59 µM]	-9.5%	-22.4%	2.4%	-0.9%	.
SMILES	G9a block	BAZ2B inh	JMJD2A Tudor inh	HP1b binding inh	GLS inh	L3MBTL1 block
CCn1cc(/C=C(\NC(=O)c2ccc(OC)c(OC)c2)C(=O)NCCCn2ccnc2)c2ccccc21	10.9%[59 µM]	-35.5%	?	13.2%	-6.4%	.
NCCCC[C@@H]1NC(=O)c2cc([N+](=O)[O-])cc(I)c2SC[C@@H](C(N)=O)NC(=O)[C@H](Cc2ccc(O)cc2)NC1=O	35.5µM*	?	?	-3.7%	22.4%	-2.8%
O=C(Nc1nnc(-c2ccccc2Cl)o1)c1ccco1	?	79.4µM*	79.4µM*	12.5%	-10.7%	2.1%
Cn1c(SCc2c(F)cccc2Cl)nc2c(c1=O)SCC2	-25.6%[59 µM]	28.2µM*	?	-26.7%	0.8%	?
COc1ccc(NC(=O)CCn2nc(-c3ccccc3OC)c3c(C)cc(C)nc32)cc1	2.5%[59 µM]	-9.5%	-24.8%	9.3%	-11.2%	.
CCN(CC)C(=O)Cn1c(SCC(=O)Nc2ccc(C)c(C)c2)nc2ccccc21	22.9%[59 µM]	9.5%	0.0%	73.5%	-8.9%	.
COc1ccc(/C=C/C(=O)Nc2nc(N)n(-c3ccccc3)n2)cc1	22.2%[59 µM]	50.1µM*	-18.6%	35.6%	-6.9%	-6.7%
CNC(=O)c1ccc2nc(Cc3ccccc3)oc2c1	7.3%[59 µM]	-10.1%	-5.4%	7.4%[57 µM]	4.6%	.
Brc1ccc2[nH]c3nc(SCCN4CCOCC4)nnc3c2c1	39.8µM*	-12.0%	79.4µM*!	6.4%	21.2%	2.1%
Cc1cccc(OCC(=O)O/N=C(\N)c2ccccn2)c1	-2.5%[59 µM]	-2.3%	-16.4%	37.3%	2.4%	1.5%
CCOC(=O)C1CCCN(C(=O)CNC(=O)Cn2ccc3ccccc3c2=O)C1 (stereo unspecified)	14.1µM*	-5.8%	-9.9%[57.1 µM]	53.9%	1.8%	-1.3%
Cc1cccc(-n2nc(C)c3c(C(=O)O)cc(-c4cccs4)nc32)c1	1.5%	3.5%	-2.8%	34.0%	-26.8%	14.6%
Cc1ccc(N2CCN(S(=O)(=O)c3cccc4ccccc34)CC2)cc1Cl	39.4%[59 µM]	-14.6%	-22.0%	40.1%	-2.2%	.
CCC(=O)N1CCc2cc(Br)cc(S(=O)(=O)N3CCC(C(=O)Nc4ccccc4F)CC3)c21	2.2%[59 µM]	-2.9%	-2.4%	33.5%	-3.9%	.
Cn1c(=O)n(-c2ccc(Br)cc2F)c(=O)c2sc3ccccc3c21	?	2.2%	-5.0%	53.8%	2.4%	.
COc1cc(/C=C2\C(=O)ON=C2c2ccccc2)cc(Cl)c1O	35.5µM*	44.7µM*	22.4µM*	44.7µM*	?	-25.4%
CCOc1ccc(NS(=O)(=O)c2c(C)nc3sc(C)c(C)n3c2=O)cc1	-30.9%[59 µM]	-26.1%	-33.3%	0.6%	2.3%	.
COc1cc(/C=N/Nc2ccccc2[N+](=O)[O-])cc(OC)c1O	7.08µM*	?	-24.7%	-10.2%	?	?
Cc1ccc(-c2noc(CN(C3CCCCC3)S(=O)(=O)c3ccc(Cl)cc3)n2)cc1	29.4%[59 µM]	-0.8%	16.7%	59.5%	-0.9%	.

High-throughput results (PubChem)
